In all, about 5,500 compounds went through this assay and about 2,000 (36%) were called active. About 18% were inconclusive and are not listed. Rule as the data show it: active = normalized growth mostly below about 0.91 (no sharp cut-off); inconclusive = no clear call, values can overlap the other calls; inactive = mostly above about 0.92. Some of the results follow.
Assay: chemical genetic growth profiling, strain panel (AID 1159580);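 also: tested at 20 µM; growth read once vehicle control cultures reached saturation at 30 °C; 1 = growth at the plate median or of vehicle wells; lower values mean less growth of the strain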
Conditions: S. cerevisiae deletion strains, growth OD
[1] = locus YAL021C, strain ccr4, stronger effect = lower value
[2] = locus YAL026C, strain drs2, stronger effect = lower value
[3] = locus YAL030W, strain snc1, stronger effect = lower value
[4] = locus YBL061C, strain skt5, stronger effect = lower value
[5] = locus YBR009C, strain hhf1, stronger effect = lower value
[6] = locus YBR023C, strain chs3, stronger effect = lower value
[7] = locus YBR171W, strain sec66, stronger effect = lower value
[8] = locus YBR231C, strain swc5, stronger effect = lower value
[9] = locus YBR279W, strain paf1, stronger effect = lower value
[10] = locus YCL011C, strain gbp2, stronger effect = lower value
[11] = locus YCL016C, strain dcc1, stronger effect = lower value
[12] = locus YCL061C, strain MRC1, stronger effect = lower value
[13] = locus YCL069W, strain vba3, stronger effect = lower value
[14] = locus YCR088W, strain abp1, stronger effect = lower value
[15] = locus YDL005C, strain med2, stronger effect = lower value
[16] = locus YDL040C, strain nat1, stronger effect = lower value
[17] = locus YDR001C, strain nth1, stronger effect = lower value
[18] = locus YDR069C, strain doa4, stronger effect = lower value
[19] = locus YDR137W, strain rgp1, stronger effect = lower value
[20] = locus YDR159W, strain sac3, stronger effect = lower value
[21] = locus YDR297W, strain sur2, stronger effect = lower value
[22] = locus YDR334W, strain swr1, stronger effect = lower value
[23] = locus YDR335W, strain msn5, stronger effect = lower value
[24] = locus YDR392W, strain spt3, stronger effect = lower value
[25] = locus YEL003W, strain gim4, stronger effect = lower value
[26] = locus YEL037C, strain rad23, stronger effect = lower value
[27] = locus YEL061C, strain CIN8 (second series), stronger effect = lower value
[28] = locus YER015W, strain faa2, stronger effect = lower value
[29] = locus YER016W, strain bim1, stronger effect = lower value
[30] = locus YER111C, strain swi4, stronger effect = lower value
[31] = locus YER155C, strain BEM2 (second series), stronger effect = lower value
[32] = locus YFR010W, strain ubp6, stronger effect = lower value
[33] = locus YGL167C, strain pmr1, stronger effect = lower value
[34] = locus YGL173C, strain kem1, stronger effect = lower value
[35] = locus YGL227W, strain vid30, stronger effect = lower value
[36] = locus YGL240W, strain doc1, stronger effect = lower value
[37] = locus YGL253W, strain hxk2, stronger effect = lower value
[38] = locus YHR013C, strain ard1, stronger effect = lower value
[39] = locus YHR027C, strain rpn1, stronger effect = lower value
[40] = locus YHR142W, strain chs7, stronger effect = lower value
[41] = locus YJL092W, strain hpr5, stronger effect = lower value
[42] = locus YJL095W, strain BCK1 (second series), stronger effect = lower value
[43] = locus YJL115W, strain asf1, stronger effect = lower value
[44] = locus YJL129C, strain trk1, stronger effect = lower value
[45] = locus YJL154C, strain vps35, stronger effect = lower value
[46] = locus YJL164C, strain tpk1, stronger effect = lower value
[47] = locus YJL166W, strain qcr8, stronger effect = lower value
[48] = locus YJL187C, strain SWE1, stronger effect = lower value
[49] = locus YKL160W, strain elf1, stronger effect = lower value
[50] = locus YKR026C, strain gcn3, stronger effect = lower value
[51] = locus YKR091W, strain srl3, stronger effect = lower value
[52] = locus YLL001W, strain dnm1, stronger effect = lower value
[53] = locus YLL026W, stronger effect = lower value
[54] = locus YLL041C, strain sdh2, stronger effect = lower value
[55] = locus YLR027C, strain aat2, stronger effect = lower value
[56] = locus YLR221C, strain rsa3, stronger effect = lower value
[57] = locus YLR258W, strain gsy2, stronger effect = lower value
[58] = locus YLR262C, strain YPT6 (second series), stronger effect = lower value
[59] = locus YLR320W, strain mms22, stronger effect = lower value
[60] = locus YLR342W, strain FKS1, stronger effect = lower value
[61] = locus YLR357W, strain rsc2, stronger effect = lower value
[62] = locus YLR370C, strain arc18, stronger effect = lower value
[63] = locus YLR384C, strain iki3, stronger effect = lower value
[64] = locus YML120C, strain ndi1, stronger effect = lower value
[65] = locus YMR058W, strain fet3, stronger effect = lower value
[66] = locus YMR125W, strain sto1, stronger effect = lower value
[67] = locus YMR129W, stronger effect = lower value
[68] = locus YMR205C, strain PFK2, stronger effect = lower value
[69] = locus YMR231W, strain pep5, stronger effect = lower value
[70] = locus YNL071W, strain lat1, stronger effect = lower value
[71] = locus YNL209W, strain ssb2, stronger effect = lower value
[72] = locus YNL248C, strain rpa49, stronger effect = lower value
[73] = locus YNL322C, strain KRE1 (second series), stronger effect = lower value
[74] = locus YNR049C, strain mso1, stronger effect = lower value
[75] = locus YOR001W, strain rrp6, stronger effect = lower value
[76] = locus YOR070C, strain gyp1, stronger effect = lower value
[77] = locus YOR080W, strain dia2, stronger effect = lower value
[78] = locus YOR083W, strain WHI5, stronger effect = lower value
[79] = locus YOR106W, strain vam3, stronger effect = lower value
[80] = locus YOR265W, strain rbl2, stronger effect = lower value
[81] = locus YOR270C, strain vph1, stronger effect = lower value
[82] = locus YOR290C, strain snf2, stronger effect = lower value
[83] = locus YPL051W, strain arl3, stronger effect = lower value
[84] = locus YPL078C, strain atp4, stronger effect = lower value
[85] = locus YPL106C, strain sse1, stronger effect = lower value
[86] = locus YPL240C, strain hsp82, stronger effect = lower value
[87] = locus YHR030C, strain SLT2, stronger effect = lower value
[88] = locus YHR079C, strain IRE1, stronger effect = lower value
[89] = locus YJL095W, strain BCK1, stronger effect = lower value
[90] = locus YJR066W, strain TOR1, stronger effect = lower value
[91] = locus YLR113W, strain HOG1, stronger effect = lower value
[92] = locus YNL183C, strain NPR1, stronger effect = lower value
[93] = locus YOR231W, strain MKK1, stronger effect = lower value
[94] = locus YPL256C, strain CLN2, stronger effect = lower value

Measured: normalized growth

C#CCCCCCCCCCCCc1ccco1
active: [24] 0.603 | [31] 0.849 | [70] 0.877
inactive: [1] 1.02 | [2] 0.98 | [3] 0.997 | [4] 0.999 | [5] 0.954 | [6] 0.994 | [7] 0.997 | [8] 0.995 | [9] 1 | [10] 0.983 | [11] 0.999 | [12] 1 | [13] 0.995 | [14] 0.992 | [15] 0.991 | [16] 0.987 | [17] 0.99 | [18] 0.983 | [19] 0.993 | [20] 0.958 | locus YDR195W, strain ref2 0.99 | [21] 1 | [22] 0.999 | [23] 0.989 | [25] 1.01 | [26] 1.01 | [27] 1 | [28] 0.992 | [29] 0.988 | [30] 0.972 | [32] 0.996 | [33] 0.999 | [34] 0.989 | [35] 0.991 | [36] 0.995 | [37] 0.989 | [38] 0.869 | [39] 1 | [40] 0.971 | [41] 0.989 | [42] 0.997 | [43] 0.987 | [44] 0.968 | [45] 1.01 | [46] 0.973 | [47] 0.947 | [48] 1 | [49] 0.985 | [50] 0.964 | [51] 0.993 | [52] 0.981 | [53] 0.982 | [54] 1 | [55] 0.985 | [56] 0.975 | [57] 0.99 | [58] 0.917 | [59] 0.932 | [60] 0.989 | [61] 0.975 | [62] 0.998 | [63] 0.987 | [64] 1 | [65] 0.987 | [66] 0.958 | [67] 0.998 | [68] 0.938 | [69] 0.993 | [71] 0.998 | [72] 0.982 | [73] 0.983 | [74] 0.996 | [75] 1 | [76] 1.01 | [77] 0.993 | [78] 0.985 | [79] 0.949 | [80] 1 | [81] 0.962 | [82] 0.975 | [83] 0.988 | [84] 0.991 | [85] 1.04 | [86] 1

C=CCCCCCCCCCCCc1ccco1
inactive: [1] 0.981 | [3] 0.939 | [7] 0.995 | [15] 0.979 | [16] 0.999 | [17] 1.01 | [18] 0.94 | locus YDR195W, strain ref2 0.939 | [26] 0.995 | [30] 0.975 | [32] 0.921 | [33] 1.01 | [39] 0.937 | [87] 0.87 | [88] 0.858 | [41] 0.933 | [43] 0.984 | [44] 0.877 | [45] 1.01 | [90] 0.925 | [50] 0.986 | [51] 0.996 | [53] 0.935 | [54] 0.968 | [61] 0.967 | [62] 0.966 | [63] 0.967 | [64] 0.934 | [67] 0.976 | [69] 0.997 | [92] 0.869 | [71] 0.945 | [73] 0.976 | [74] 0.994 | [75] 0.954 | [77] 0.99 | [80] 0.976 | [82] 0.909 | [85] 0.96 | [94] 0.856
active: [2] 0.869 | [4] 0.896 | [5] 0.659 | [6] 0.905 | [8] 0.873 | [9] 0.873 | [10] 0.803 | [11] 0.861 | [13] 0.848 | [14] 0.916 | [19] 0.629 | [20] 0.854 | [21] 0.878 | [23] 0.84 | [24] 0.0917 | [25] 0.884 | [27] 0.52 | [28] 0.913 | [29] 0.814 | [31] 0.309 | [34] 0.868 | [35] 0.766 | [36] 0.869 | [37] 0.82 | [38] 0.613 | [40] 0.53 | [42] 0.587 | [89] 0.877 | [46] 0.819 | [47] 0.589 | [49] 0.732 | [52] 0.885 | [55] 0.727 | [91] 0.832 | [56] 0.66 | [57] 0.861 | [58] 0.582 | [59] 0.621 | [60] 0.858 | [65] 0.692 | [66] 0.807 | [68] 0.719 | [70] 0.253 | [72] 0.879 | [76] 0.833 | [78] 0.863 | [79] 0.819 | [93] 0.856 | [81] 0.626 | [83] 0.754 | [84] 0.79 | [86] 0.847

CCCCCCCCCCCCCc1ccco1
inactive: [1] 1.01 | [2] 0.976 | [3] 0.991 | [4] 0.979 | [6] 0.969 | [7] 0.991 | [8] 0.938 | [9] 0.947 | [10] 0.954 | [11] 0.973 | [12] 0.96 | [13] 0.989 | [14] 0.993 | [15] 0.988 | [16] 0.983 | [17] 0.989 | [18] 0.964 | [19] 0.886 | [20] 0.933 | locus YDR195W, strain ref2 0.973 | [21] 0.989 | [22] 0.987 | [23] 0.987 | [25] 0.953 | [26] 0.983 | [27] 0.976 | [28] 0.989 | [29] 0.978 | [30] 0.966 | [32] 0.96 | [33] 0.979 | [34] 0.968 | [35] 0.971 | [36] 0.936 | [37] 0.98 | [39] 0.992 | [87] 0.951 | [88] 0.937 | [40] 0.922 | [41] 0.988 | [42] 0.939 | [89] 0.977 | [43] 0.99 | [44] 0.925 | [45] 0.991 | [48] 0.978 | [90] 0.944 | [49] 0.931 | [50] 0.966 | [51] 0.989 | [52] 0.976 | [53] 0.949 | [54] 0.99 | [55] 0.939 | [91] 0.939 | [57] 0.94 | [60] 0.986 | [61] 0.99 | [62] 0.989 | [63] 0.983 | [64] 0.959 | [65] 0.925 | [66] 0.934 | [67] 0.985 | [69] 0.985 | [92] 0.908 | [71] 0.993 | [72] 0.999 | [73] 0.995 | [74] 0.989 | [75] 0.974 | [76] 0.944 | [77] 1 | [78] 0.96 | [79] 0.927 | [93] 0.899 | [80] 0.981 | [81] 0.929 | [82] 0.913 | [83] 0.964 | [84] 0.947 | [85] 1.01 | [86] 0.991 | [94] 0.91
active: [5] 0.825 | [24] 0.266 | [31] 0.635 | [38] 0.699 | [46] 0.915 | [47] 0.835 | [56] 0.889 | [58] 0.816 | [59] 0.81 | [68] 0.841 | [70] 0.621

Source: PubChem BioAssay AID1159580 (chemical genetic matrix, 2015)
